Source: PubChem BioAssay (NCI)
This is part of a sample that, as a whole, favours compounds with a hit. Of some 83,000 tested, about 20% had one in any assay.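 For each line, cells grew in 96-well plates with the test compound present at a single concentration for 48 hours.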 Activity calls are given as the source filed them.

Tested on: NCI-H226 lung
Experiment: NCI-60 one-dose screen, 48 h (100 = growth as untreated, 0 = no growth, -100 = all killed)
Conditions: 10 µM unless noted
Procedure: Growth inhibition of the NCI-H226 human Non-Small Cell Lung tumor cell line is measured as a screen for anti-cancer activity. Cells are grown in 96 well plates and exposed to the test compound for 48 hours. Compounds are tested at a single concentration, which is 10^-5 M for most compounds. The reported endpoint is percent growth (GI% or GIPRCNT), where numbers from 0 - 100% represent growth inhibition, and numbers from -100% - 0 represent cell death. For example, a value of 40 represents 60% growth inhibition. A value of 0 means no net growth occurred over the course of the experiment. A value of -40 indicates 40% of cells at the beginning of the experiment died by the end of the experiment. A value of -100 means all cells are dead at the end of the experiment.
NCI-60 Human Tumor Cell Lines Screen was performed using the standard one-dose NCI protocol, which is described in more detail at https://dtp.cancer.gov/discovery_development/nci-60/default.htm.
Compounds with GIPRCNT values below 10 were considered active. Activity score was based on GIPRCNT using the following formula: […]
Score is 0 for GIPRCNT values of 100 or above, 50 for GIPRCNT values of 0, and 100 for GIPRCNT values of -100.

| SMILES | growth |
| --- | --- |
| C[C@@H]1C[C@@H]([C@@H](CC2CC(=O)NC(=O)C2)OC(=O)CC(=O)c2ccccc2)C(=O)[C@@H](C)C1 | 4.07% (active) |
| Cc1cc(C(=O)Nc2ccc3cc(CN4CCOCC4)ccc3n2)c(C)n1-c1ccccc1 | 21.9% (inactive) |
| CSc1nc2nc3c(c(-c4ccc(C)cc4)c2c(=O)[nH]1)CN(C)C/C3=C\c1ccc(C)cc1 | 102% (inactive) |
| Nc1ccc2c(c1)Cc1cc(Cl)c(Cl)cc1-2 | 92.3% (inactive) |
| O=C1NC(=O)/C(=C/c2ccc(Cl)cc2Cl)N1 | 99.4% (inactive) |
| COc1cc(/C=C2\CN(C)CC3=C2Nc2nc(SC)[nH]c(=O)c2C3c2cc(OC)c(OC)c(OC)c2)cc(OC)c1OC (stereo not given) | 72.1% (inactive) |
| COc1ccc(-n2cnc3cc(C(=O)N4CCCCC4)ccc32)cc1 | 95.3% (inactive) |
| CSc1nc(Nc2ccc(S(=O)(=O)Nc3ccon3)cc2)c(C#N)c(-c2ccc(Cl)cc2)n1 | 95% (inactive) |
| Nc1nc(SCc2cccnc2)c2ncn(C3OC(CO)C(O)C3O)c2n1 (stereo not given) | 94.9% (inactive) |
| O=Nc1c2cccnc2n2nnc3ccc(Cl)cc3c12 | 85.9% (inactive) |
| Nc1ccc2c(c1)C(=O)c1cc(Cl)c(Cl)cc1-2 | 83.1% (inactive) |
| CC(=O)c1nn(-c2ccccc2)c(=Nc2ccccc2)cc1C | 98.1% (inactive) |
| N#CC1c2ccccc2C=CN1C(=O)N(c1ccccc1)c1ccccc1 (stereo not given) | 95.9% (inactive) |
| CC(C)CC1NC(=O)C(CCCN)NC(=O)C(C(C)C)NC(=O)C2CCCN2C(=O)C(Cc2ccccc2)NC(=O)C(CC(C)C)NC(=O)C(CCCN)NC(=O)C(C(C)C)NC(=O)C2CCCN2C(=O)C(Cc2ccccc2)NC1=O (stereo not given) | -59.7% (active) |
| CC(=O)N1N=C(c2ccc3c(c2)OCO3)CC1c1c(C)nn(-c2ccccc2)c1N(C)Cc1ccccc1 (stereo not given) | 76.3% (inactive) |
| COc1ccc(-c2nc3sc4c(c3c(=O)[nH]2)CCCCCC4)cc1 | 86.5% (inactive) |
| Cc1cc(C)nc(NS(=O)(=O)c2ccc(Nc3nc4nc(SCc5ccccc5)nc(-c5ccc(O)cc5)c4c(=O)[nH]3)cc2)n1 | 93.8% (inactive) |
| COc1cnc2c(c1)C(=O)c1c-2n(CCCNC(C)C)c(=O)c2cc(F)ccc12 | -52.6% (active) |
| c1ccc(Nc2ccc(Nc3nc(-c4ccccc4)nc4ccccc34)cc2)cc1 | 81.2% (inactive) |
| COc1ccc2cc(C3=CC(=O)CCC3)ccc2c1 | 55.5% (inactive) |

| SMILES | growth |
| --- | --- |
| COc1cc(/C=C/C(=O)CC(=O)/C=C/c2ccc(OC(=O)C3C4CC5CC(C4)CC3C5)c(OC)c2)ccc1OC(=O)C1C2CC3CC(C2)CC1C3 (stereo not given) | 123% (inactive) |
| COc1cc(/C=C/C(=O)CC(=O)/C=C/c2ccc(OC(=O)CCNC34CC5CC(CC(C5)C3)C4)c(OC)c2)ccc1OC(=O)CCNC12CC3CC(CC(C3)C1)C2 | 39.8% (inactive) |
| COc1cc(/C=C2\CN(S(=O)(=O)c3ccc(C)cc3)C/C(=C\c3cc(CN4CCOCC4)c(O)c(OC)c3)C2=O)cc(CN2CCOCC2)c1O | -40.2% (active) |
| C[C@H]1O[C@@H](O[C@H]2[C@@H](O)C[C@H](O[C@H]3[C@@H](O)C[C@H](O[C@H]4CC[C@]5(C)C6C[C@@H](O)[C@]7(C)[C@@H](C8=CC(=O)OC8)CC[C@]7(O)C6CC[C@@H]5C4)O[C@@H]3C)O[C@@H]2C)C[C@H](O)[C@@H]1O (stereo not given in full) | -100% (active) |
| Clc1ccc(C2c3ccccc3-c3nccn32)c(Cl)c1 (stereo not given) | 66.6% (inactive) |
| CCC(C)C1NC(=O)C(CCNCS(=O)(=O)O)NC(=O)C(NC(=O)C(CCNCS(=O)(=O)O)NC(=O)C(NC(=O)C(CCNCS(=O)(=O)O)NC(=O)CCCCC(C)C)C(C)O)CCNC(=O)C(C(C)O)NC(=O)C(CCNCS(=O)(=O)O)NC(=O)C(CCNCS(=O)(=O)O)NC(=O)C(C(C)CC)NC1=O (stereo not given) | 77% (inactive) |
| COc1ccccc1NC(=O)c1sc2nc3c(cc2c1N)C(=O)CCC3 | 76.2% (inactive) |
| COC(=O)C1(NC(=O)CNC(=O)OCc2ccccc2)CCCC1 | 99.1% (inactive) |
| CC(=O)Nc1c(Cl)cc2c(c1Cl)Cc1cc([N+](=O)[O-])ccc1-2 | 85% (inactive) |
| CCCCCc1c(C)[nH]c(/C=C2\N=C(c3ccc[nH]3)C=C2Oc2ccccc2)c1C | -38.2% [100 µM] (active) |
| CN(C)c1ccc(-c2nc3ncc(Br)cc3o2)cc1 | 97.9% (inactive) |
| N#Cc1c(NC(=O)c2ccco2)[n+]([O-])c2cc(Cl)c(Cl)cc2[n+]1[O-] | 106% (inactive) |
| CCCn1c(N)c(C(=O)CNc2ccc(I)cc2)c(=O)[nH]c1=O | 62.7% (inactive) |
| Fc1ccccc1C1c2ccccc2-c2nccn21 (stereo not given) | 88.1% (inactive) |
| CCOC(=O)C(C(=O)OCC)C1CCCCC1 | 98.7% (inactive) |
| COc1cnc2c(c1)C(=O)c1c-2n(CCCN2CCNCC2)c(=O)c2cc(F)ccc12 | -57.6% (active) |
| O=C(/C=C/c1ccc(C(F)(F)F)cc1)c1ccc(Nc2nc(NCCO)nc(NCCO)n2)cc1 | 75.3% (inactive) |
| CC(=O)Nc1cc(C(c2ccccc2)c2ccccc2)cc(C(c2ccccc2)c2ccccc2)c1C | 55.6% (inactive) |
| O=C(O)C1C(c2ccccc2)c2ccccc2C(O)C1CO (stereo not given) | 105% (inactive) |
| CCCCCCCCCCCCCCCCCC1=NC(C)(CO)CO1 (stereo not given) | 91.1% (inactive) |
